Seven sequences from PMC7862700, “An all-to-all approach to the identification of sequence-specific readers for epigenetic DNA modifications on cytosine” can be followed below.

Holding throughout (assay): DAPPL (digital affinity profiling via proximity ligation, sequencing); 10 mM Tris-HCl pH 7.5, 50 mM NaCl, 1 mM DTT, 4% glycerol, room temperature, 30 min; GST-TFs on glutathione beads, 16-mer random dsDNA library, 0.1% formaldehyde crosslink after washing; high values mean tight binding
What all share (conditions): protein: recombinant; tags: N-terminal GST; dsDNA, one strand shown

One test has as its target T1, ERF (Homo sapiens, UniProt P50548 1-548).
T1 sequence: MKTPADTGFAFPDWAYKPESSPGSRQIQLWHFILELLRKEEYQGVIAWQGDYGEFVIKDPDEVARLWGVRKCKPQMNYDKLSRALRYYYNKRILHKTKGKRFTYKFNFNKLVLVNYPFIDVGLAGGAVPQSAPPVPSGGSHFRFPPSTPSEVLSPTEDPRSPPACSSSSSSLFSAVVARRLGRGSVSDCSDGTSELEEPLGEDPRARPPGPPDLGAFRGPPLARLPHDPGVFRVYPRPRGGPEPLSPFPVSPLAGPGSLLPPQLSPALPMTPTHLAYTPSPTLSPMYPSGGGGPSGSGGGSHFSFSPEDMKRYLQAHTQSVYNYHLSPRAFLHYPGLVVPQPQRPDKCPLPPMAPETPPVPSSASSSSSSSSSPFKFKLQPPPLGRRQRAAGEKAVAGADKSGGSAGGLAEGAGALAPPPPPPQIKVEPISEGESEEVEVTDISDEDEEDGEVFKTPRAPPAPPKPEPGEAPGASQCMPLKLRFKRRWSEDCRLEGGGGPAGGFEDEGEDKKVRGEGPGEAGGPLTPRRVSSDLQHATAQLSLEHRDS
A digest of the protocol: (§1)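 Pools were built from human transcription factors expressed in yeast as GST fusions, captured on glutathione beads and DNA-barcoded, along with a tag-only sample. Incubation with 200 nmole of a 16-mer random double-stranded DNA library lasted 30 min at room temperature in Tris/NaCl/DTT/glycerol buffer, and was followed by washing, 0.1% formaldehyde crosslinking, proximity ligation, PCR amplification and Illumina NextSeq500 sequencing. Binding signal is the quotient of each hexamer's read frequency for a factor and its frequency for the tag-only sample.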

Another test deals with T2, ETV3L (Homo sapiens, UniProt Q6ZN32 1-361).
T2 sequence: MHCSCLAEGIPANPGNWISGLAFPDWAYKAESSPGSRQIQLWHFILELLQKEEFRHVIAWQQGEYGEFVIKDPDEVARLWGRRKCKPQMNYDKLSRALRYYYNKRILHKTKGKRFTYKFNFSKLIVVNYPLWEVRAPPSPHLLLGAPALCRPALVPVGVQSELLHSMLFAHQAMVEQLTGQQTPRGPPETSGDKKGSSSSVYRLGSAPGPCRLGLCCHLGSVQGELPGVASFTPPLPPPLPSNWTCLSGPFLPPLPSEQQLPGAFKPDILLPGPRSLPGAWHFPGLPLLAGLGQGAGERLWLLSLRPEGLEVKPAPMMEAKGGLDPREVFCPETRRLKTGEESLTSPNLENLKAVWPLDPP
A digest of the protocol: as §1

Another test concerns the target T3, ETS2 (Homo sapiens, UniProt P15036 1-469).
T3 sequence: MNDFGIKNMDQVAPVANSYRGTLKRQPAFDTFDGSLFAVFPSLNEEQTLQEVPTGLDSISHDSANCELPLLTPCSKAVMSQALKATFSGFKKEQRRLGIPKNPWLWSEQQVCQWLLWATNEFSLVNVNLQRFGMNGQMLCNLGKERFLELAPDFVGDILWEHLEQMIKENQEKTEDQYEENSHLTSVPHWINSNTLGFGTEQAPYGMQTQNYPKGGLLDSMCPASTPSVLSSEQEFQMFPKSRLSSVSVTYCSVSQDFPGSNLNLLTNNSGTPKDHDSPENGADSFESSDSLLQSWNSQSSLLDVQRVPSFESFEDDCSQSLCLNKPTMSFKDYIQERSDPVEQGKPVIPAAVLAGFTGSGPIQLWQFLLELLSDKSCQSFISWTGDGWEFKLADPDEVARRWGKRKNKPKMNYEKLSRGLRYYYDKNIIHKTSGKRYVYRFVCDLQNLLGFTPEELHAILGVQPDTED
The procedure, abridged: as §1

The target of the next test is T4, SPDEF (Homo sapiens, UniProt O95238 1-335).
T4 sequence: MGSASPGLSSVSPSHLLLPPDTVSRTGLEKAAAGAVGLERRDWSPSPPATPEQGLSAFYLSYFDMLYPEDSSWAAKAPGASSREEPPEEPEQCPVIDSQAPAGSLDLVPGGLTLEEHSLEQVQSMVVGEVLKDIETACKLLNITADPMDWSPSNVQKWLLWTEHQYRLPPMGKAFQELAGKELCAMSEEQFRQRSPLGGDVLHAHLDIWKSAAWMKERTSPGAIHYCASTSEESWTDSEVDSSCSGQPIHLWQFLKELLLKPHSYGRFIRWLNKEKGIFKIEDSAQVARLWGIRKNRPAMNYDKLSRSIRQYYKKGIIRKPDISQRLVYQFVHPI
The procedure, abridged:
as §1

The target of a further test is T5, ETV7 (Homo sapiens, UniProt Q9Y603 1-341).
T5 sequence: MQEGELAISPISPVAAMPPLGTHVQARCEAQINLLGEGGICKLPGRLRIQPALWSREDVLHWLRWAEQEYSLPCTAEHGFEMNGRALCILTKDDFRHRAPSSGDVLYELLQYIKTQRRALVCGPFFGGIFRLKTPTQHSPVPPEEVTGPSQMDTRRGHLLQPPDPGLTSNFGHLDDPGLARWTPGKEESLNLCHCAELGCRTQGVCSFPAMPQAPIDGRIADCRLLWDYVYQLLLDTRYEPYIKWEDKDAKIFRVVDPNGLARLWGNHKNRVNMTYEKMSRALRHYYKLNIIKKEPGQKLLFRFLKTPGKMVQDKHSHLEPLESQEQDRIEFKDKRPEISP
A digest of the protocol: as §1

In the next test the target is T6, ELF5 (Homo sapiens, UniProt Q9UKW6-2 1-255).
T6 sequence: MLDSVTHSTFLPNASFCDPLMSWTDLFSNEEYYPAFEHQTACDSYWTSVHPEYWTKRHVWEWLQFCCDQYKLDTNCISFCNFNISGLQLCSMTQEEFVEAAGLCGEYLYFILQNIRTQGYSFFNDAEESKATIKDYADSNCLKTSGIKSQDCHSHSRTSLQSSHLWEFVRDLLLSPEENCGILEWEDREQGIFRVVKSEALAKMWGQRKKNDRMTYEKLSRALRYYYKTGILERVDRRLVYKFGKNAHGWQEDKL
A digest of the protocol:
as §1

The next test deals with T7, ETV3 (Homo sapiens, UniProt P41162-2 1-143).
T7 sequence: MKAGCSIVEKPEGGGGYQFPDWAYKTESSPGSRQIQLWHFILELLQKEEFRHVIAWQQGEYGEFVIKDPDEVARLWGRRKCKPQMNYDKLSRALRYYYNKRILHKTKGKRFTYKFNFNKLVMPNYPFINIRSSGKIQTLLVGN
The procedure, abridged: as §1

In another test the target is ETV6 (Homo sapiens, UniProt P41212 1-452). The procedure, abridged: as §1
Chain of ETV6 (P41212 whole entry): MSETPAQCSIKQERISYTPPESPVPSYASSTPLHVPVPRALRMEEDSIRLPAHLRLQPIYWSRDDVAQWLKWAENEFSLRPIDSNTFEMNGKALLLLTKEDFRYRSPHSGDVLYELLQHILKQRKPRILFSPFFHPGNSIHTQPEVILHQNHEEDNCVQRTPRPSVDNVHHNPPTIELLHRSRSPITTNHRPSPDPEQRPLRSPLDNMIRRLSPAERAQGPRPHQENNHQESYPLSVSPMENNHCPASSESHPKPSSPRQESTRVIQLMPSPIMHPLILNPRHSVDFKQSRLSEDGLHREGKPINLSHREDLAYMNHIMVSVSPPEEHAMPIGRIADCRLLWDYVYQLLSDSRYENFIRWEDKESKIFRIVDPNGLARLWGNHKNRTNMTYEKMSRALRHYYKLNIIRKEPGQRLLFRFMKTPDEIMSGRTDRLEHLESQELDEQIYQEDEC

As for ACCCCC, the binding signal with ERF was 1.08 fold enrichment (6-mer frequency, TF over GST control); with ETV3L, 1.16 fold enrichment (6-mer frequency, TF over GST control); with ETS2, 1.15 fold enrichment (6-mer frequency, TF over GST control); with SPDEF, 1.1 fold enrichment (6-mer frequency, TF over GST control); in the test with ETV7 it was 1.08 fold enrichment (6-mer frequency, TF over GST control); with ELF5, 1.12 fold enrichment (6-mer frequency, TF over GST control). The binding signal was 1.21 fold enrichment (6-mer frequency, TF over GST control) with ETV3 and 1.06 fold enrichment (6-mer frequency, TF over GST control) in the test with ETV6.
In the case of CCGGAC, the binding signal is 1.4 fold enrichment (6-mer frequency, TF over GST control) with ERF; 1.48 fold enrichment (6-mer frequency, TF over GST control) in the test with ETV3L; 1.52 fold enrichment (6-mer frequency, TF over GST control) with ETS2; 2.1 fold enrichment (6-mer frequency, TF over GST control) in the test with SPDEF; 1.39 fold enrichment (6-mer frequency, TF over GST control) in the test with ETV7; 1.77 fold enrichment (6-mer frequency, TF over GST control) with ELF5. Moreover, the binding signal with ETV3 was 1.6 fold enrichment (6-mer frequency, TF over GST control); in the test with ETV6 it was 1.41 fold enrichment (6-mer frequency, TF over GST control).
For GGACAT, the binding signal with ERF is 1.12 fold enrichment (6-mer frequency, TF over GST control); in the test with ETV3L, 1.13 fold enrichment (6-mer frequency, TF over GST control); with ETS2, 1.18 fold enrichment (6-mer frequency, TF over GST control); with SPDEF it was 1.43 fold enrichment (6-mer frequency, TF over GST control); with ETV7, 1.23 fold enrichment (6-mer frequency, TF over GST control); with ELF5, 1.24 fold enrichment (6-mer frequency, TF over GST control). For the same sequence, the binding signal in the test with ETV3 is 1.23 fold enrichment (6-mer frequency, TF over GST control); with ETV6, 1.18 fold enrichment (6-mer frequency, TF over GST control).
In the case of CCTGCG, the binding signal is 1.22 fold enrichment (6-mer frequency, TF over GST control) with ERF; 1.49 fold enrichment (6-mer frequency, TF over GST control) with ETV3L; 1.27 fold enrichment (6-mer frequency, TF over GST control) in the test with ETS2; 1.23 fold enrichment (6-mer frequency, TF over GST control) in the test with SPDEF; 1.38 fold enrichment (6-mer frequency, TF over GST control) in the test with ETV7; 1.3 fold enrichment (6-mer frequency, TF over GST control) with ELF5. The binding signal with ETV3 is 1.4 fold enrichment (6-mer frequency, TF over GST control); with ETV6 it was 1.35 fold enrichment (6-mer frequency, TF over GST control).
Consider ACACTG, for which the binding signal with ERF is 1.17 fold enrichment (6-mer frequency, TF over GST control); with ETV3L, 1.11 fold enrichment (6-mer frequency, TF over GST control); with ETS2 it was 1.06 fold enrichment (6-mer frequency, TF over GST control); with SPDEF it was 1.05 fold enrichment (6-mer frequency, TF over GST control); in the test with ETV7 it was 1.03 fold enrichment (6-mer frequency, TF over GST control); in the test with ELF5 it was 1.05 fold enrichment (6-mer frequency, TF over GST control). Besides, the binding signal with ETV3 was 1.01 fold enrichment (6-mer frequency, TF over GST control); with ETV6, 1.04 fold enrichment (6-mer frequency, TF over GST control).
Turning to AAGCAC, the binding signal in the test with ERF is 1.19 fold enrichment (6-mer frequency, TF over GST control); with ETV3L, 1.2 fold enrichment (6-mer frequency, TF over GST control); in the test with ETS2, 1.17 fold enrichment (6-mer frequency, TF over GST control); with SPDEF it was 1.29 fold enrichment (6-mer frequency, TF over GST control); with ETV7, 1.3 fold enrichment (6-mer frequency, TF over GST control); with ELF5 it was 1.28 fold enrichment (6-mer frequency, TF over GST control). Also, the binding signal with ETV3 is 1.19 fold enrichment (6-mer frequency, TF over GST control); in the test with ETV6 it was 1.28 fold enrichment (6-mer frequency, TF over GST control).
As for GAAGCG, the binding signal is 1.29 fold enrichment (6-mer frequency, TF over GST control) with ERF; 1.32 fold enrichment (6-mer frequency, TF over GST control) with ETV3L; 1.33 fold enrichment (6-mer frequency, TF over GST control) with ETS2; 1.29 fold enrichment (6-mer frequency, TF over GST control) with SPDEF; 1.36 fold enrichment (6-mer frequency, TF over GST control) in the test with ETV7; 1.35 fold enrichment (6-mer frequency, TF over GST control) in the test with ELF5. The binding signal was 1.36 fold enrichment (6-mer frequency, TF over GST control) with ETV3 and 1.43 fold enrichment (6-mer frequency, TF over GST control) with ETV6.
